# From the supplement of paper PMC3334620
# The full ranking holds about 33,000 sequences; the median of “E-score (-0.5 to 0.5)” is about -8e-05, and the highest 2% start at about 0.23. This is one part of a sample in which the highest values are shown more often than they occur.
# Target: T1, Nrg2 (UniProt P38082)
# T1 sequence: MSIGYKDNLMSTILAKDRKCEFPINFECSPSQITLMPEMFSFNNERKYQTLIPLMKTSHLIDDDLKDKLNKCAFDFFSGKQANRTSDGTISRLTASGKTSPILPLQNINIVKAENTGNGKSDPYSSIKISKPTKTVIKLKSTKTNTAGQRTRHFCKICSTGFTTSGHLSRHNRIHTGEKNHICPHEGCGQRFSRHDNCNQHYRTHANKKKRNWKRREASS
# Test: PBM E-score (8-mer binding enrichment) (E-score (-0.5 to 0.5)); higher = stronger / more preferred TF binding
# Details: protein concentration: 100 nM; construct: GST-full length
# Protocol: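 Universal 'all 10-mer' protein binding microarrays (Agilent AMADID 015681) probed with GST-tagged S. cerevisiae TFs (full-length or DBD) made by in vitro transcription/translation (PURExpress), about 100-200 nM. Bound TF was detected with fluorescent anti-GST. Each ungapped 8-mer (which stands for itself and its reverse complement) is scored by the PBM enrichment score (E-score), a modified Wilcoxon-Mann-Whitney statistic from -0.5 to +0.5, computed with the Universal PBM Analysis Suite. Scale: above 0.35 generally sequence-specific binding.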
row,Sequence,PBM E-score
1,AAAACCAT,0.137
2,ACTCTGCC,-0.142
3,CGAGCTGA,0.243
4,ACAGGGAC,0.339
5,TATGCAAA,-0.0899
6,AACCCTAG,0.0468
7,AATAAGAG,0.115
8,GAAAGCCC,0.0882
9,ATAATACA,0.282
10,AATATCGC,0.104
11,AGTAGTAT,0.114
12,AATCCCTG,0.278
13,TATGAGCA,-0.127
14,ATTCGTCG,-0.00164
15,CGCAAAAA,0.141
16,CGCCCCCA,-0.194
17,ATAATTAA,0.264
18,AAGTATGA,0.0335
19,AACCTGAT,0.0634
20,CCCATGAC,-0.0865
21,ACCATCAC,-0.0188
22,AAACTCCC,-0.0959
23,GTAAGATA,0.0912
24,AAGGGTCC,0.439
25,CTGGTGGC,0.00474

row,Sequence,PBM E-score
1,TAAATATA,0.144
2,AACCTGTC,-0.0794
3,AGGTCCAA,-0.0549
4,GAGATACC,0.127
5,TCTTTGAA,-0.105
6,CATACTAG,0.248
7,AGGGTCCG,0.374
8,CGATCTCC,-0.0956
9,TCGCAGAA,-0.114
10,AACTTATG,-0.0218
11,GATACATC,0.134
12,ATATATGG,0.23
13,GCGCTGGA,0.0138
14,CACTAATA,0.133
15,CTGGTTCC,0.158
16,ACAAAACA,0.119
17,ACGAATTG,0.0986
18,GTGTAGAA,-0.191
19,ACCAACAT,0.0787
20,GGGCCCCC,-0.279
21,GCATTGCC,-0.0164
22,CGAGTTCC,0.0649
23,CTTGTTAA,0.0818
24,GCTGAAAC,-0.139
25,AGGGACGG,-0.0133

row,Sequence,PBM E-score
1,CAAGTTGG,0.225
2,ACAGCTGA,0.0892
3,TCCCCTCA,0.235
4,ATACTGAG,0.255
5,CCCCTGAA,0.356
6,CCGCCCAG,-0.0404
7,ACTAGCTA,0.0559
8,AGCGATCA,-0.156
9,AAGGGGTC,0.239
10,CCTCTTTC,-0.184
11,ACAAAACC,0.246
12,GTCCCTGA,0.356
13,ACATAGAA,0.157
14,ATCAATTG,0.15
15,AAGTGCGG,0.133
16,AGAACAAA,0.208
17,ATCAGAAA,-0.042
18,ATTGTTTC,0.256
19,CCCTTACG,-0.128
20,ACCCTGGG,0.328
21,GATTCAAC,0.00265
22,GAGGCCTC,-0.327
23,ACCGAACC,-0.254
24,CAACGCGC,0.215
25,GGAACTCC,0.0233

row,Sequence,PBM E-score
1,CCTGATAG,-0.153
2,ATCAATAC,0.136
3,AATCGGAA,0.242
4,GCGAATAA,0.18
5,CGAGCTTA,-0.0737
6,ATCTCAAT,0.0327
7,CTGCTTTA,0.23
8,AAGGGCAT,-0.139
9,CGATTATA,0.138
10,ACAGAGAC,0.00483
11,TATTTCCA,0.0167
12,ATTCGGTA,0.074
13,CAAATGCC,-0.0811
14,CATCTCTC,0.148
15,ACTCATTC,0.117
16,TATCCTGA,0.202
17,CTCTTTTA,-0.0622
18,CGGCGCCA,0.0132
19,ATGCCTGA,-0.126
20,AGCATAGA,-0.0952
21,AACAGGGA,0.176
22,AAAATAGA,0.118
23,ATATAACG,0.243
24,ACTTCGGC,-0.0688
25,TAGCATGA,0.149

row,Sequence,PBM E-score
1,ACAGGGCC,0.295
2,AGTCCATA,0.0684
3,AATCGATT,0.247
4,CCGCGCTC,0.0292
5,AAGGATTA,-0.0123
6,ACCTCACT,-0.0963
7,CAAAGAAA,0.0775
8,GACTCGGA,-0.226
9,ACGCGATC,0.146
10,ATTCGTTC,0.28
11,CTTGATTC,0.0772
12,CTCACGCA,0.353
13,ATCCCGCC,0.0743
14,AGAACCGC,0.0943
15,ACCCCTAA,0.172
16,ACCCTGAA,0.319
17,GGAAACAA,0.105
18,AACCTCGA,0.0566
19,TAACCGAA,-0.0477
20,CGCCGCTC,0.0612
21,AGGAACGG,0.0417
22,CGGCCGAA,0.0577
23,ATGGGGTC,0.299
24,GGGGTTCA,0.166
25,ACCCTGTC,0.201

row,Sequence,PBM E-score
1,AGGAGCAC,0.0739
2,CTGTAGTA,0.245
3,ATCCGATA,0.00821
4,AAATATAC,0.0852
5,CTGGAATA,0.193
6,GAGATATC,0.282
7,ACTGAACC,-0.111
8,CCGTGGAA,-0.00678
9,CCTCTCCA,-0.343
10,AATCCTCC,-0.123
11,GGGTTTAA,0.0664
12,CTCGGAAA,-0.0457
13,ACTATTAA,0.175
14,TATATGGA,0.0065
15,GGGTCCAA,0.322
16,ATTCGGGA,0.0112
17,GTAATCGA,0.154
18,CTATTATA,0.0933
19,GAAAAGTC,-0.0781
20,ATATCAAG,0.285
21,GCCCTGTA,0.208
22,AAACCCAC,0.218
23,ATGGAATA,0.235
24,GCCCTGAC,-0.00086
25,GGTTATGA,-0.0752

row,Sequence,PBM E-score
1,CTACAATA,0.00041
2,TAGGACAA,0.049
3,ACGTGAGA,-0.11
4,ACGCAGCT,0.0108
5,ACCACACG,-0.034
6,CGGACGAC,-0.061
7,CCCTGGAA,0.0405
8,ATAGATCG,0.0393
9,CGCTACTC,-0.0612
10,CAATCGCC,0.00157
11,GTGGATTA,0.0668
12,GTAACCAA,0.0617
13,ATTTCCAG,0.0415
14,TGCGCTAA,0.0259
15,AAACAAAT,0.235
16,AACCGCAA,0.185
17,ATTCGTTG,0.239
18,GATCGAAA,0.108
19,AAGGGGAT,0.205
20,TACCCTCA,0.00099
21,AATGGAAG,0.0112
22,TGAATCAA,0.232
23,CGAAGCGC,-0.0339
